Data on 23 molecules can be found in PubChem BioAssay (EPA / NIEHS).

The structures appear in SMILES notation. Records with an inconclusive call do not appear. Activity calls are given as the source filed them. How the source made its calls: active means hit-call score of the fitted dose curve at least 0.9, where 1 is the maximum; inconclusive means response in the unintended direction; inactive means score below 0.9.

Sequence of human Rho Associated Coiled-coil Containing Protein Kinase 1 (ROCK1), ROCK1 (gene 6093) (Q13464 whole entry, looked up): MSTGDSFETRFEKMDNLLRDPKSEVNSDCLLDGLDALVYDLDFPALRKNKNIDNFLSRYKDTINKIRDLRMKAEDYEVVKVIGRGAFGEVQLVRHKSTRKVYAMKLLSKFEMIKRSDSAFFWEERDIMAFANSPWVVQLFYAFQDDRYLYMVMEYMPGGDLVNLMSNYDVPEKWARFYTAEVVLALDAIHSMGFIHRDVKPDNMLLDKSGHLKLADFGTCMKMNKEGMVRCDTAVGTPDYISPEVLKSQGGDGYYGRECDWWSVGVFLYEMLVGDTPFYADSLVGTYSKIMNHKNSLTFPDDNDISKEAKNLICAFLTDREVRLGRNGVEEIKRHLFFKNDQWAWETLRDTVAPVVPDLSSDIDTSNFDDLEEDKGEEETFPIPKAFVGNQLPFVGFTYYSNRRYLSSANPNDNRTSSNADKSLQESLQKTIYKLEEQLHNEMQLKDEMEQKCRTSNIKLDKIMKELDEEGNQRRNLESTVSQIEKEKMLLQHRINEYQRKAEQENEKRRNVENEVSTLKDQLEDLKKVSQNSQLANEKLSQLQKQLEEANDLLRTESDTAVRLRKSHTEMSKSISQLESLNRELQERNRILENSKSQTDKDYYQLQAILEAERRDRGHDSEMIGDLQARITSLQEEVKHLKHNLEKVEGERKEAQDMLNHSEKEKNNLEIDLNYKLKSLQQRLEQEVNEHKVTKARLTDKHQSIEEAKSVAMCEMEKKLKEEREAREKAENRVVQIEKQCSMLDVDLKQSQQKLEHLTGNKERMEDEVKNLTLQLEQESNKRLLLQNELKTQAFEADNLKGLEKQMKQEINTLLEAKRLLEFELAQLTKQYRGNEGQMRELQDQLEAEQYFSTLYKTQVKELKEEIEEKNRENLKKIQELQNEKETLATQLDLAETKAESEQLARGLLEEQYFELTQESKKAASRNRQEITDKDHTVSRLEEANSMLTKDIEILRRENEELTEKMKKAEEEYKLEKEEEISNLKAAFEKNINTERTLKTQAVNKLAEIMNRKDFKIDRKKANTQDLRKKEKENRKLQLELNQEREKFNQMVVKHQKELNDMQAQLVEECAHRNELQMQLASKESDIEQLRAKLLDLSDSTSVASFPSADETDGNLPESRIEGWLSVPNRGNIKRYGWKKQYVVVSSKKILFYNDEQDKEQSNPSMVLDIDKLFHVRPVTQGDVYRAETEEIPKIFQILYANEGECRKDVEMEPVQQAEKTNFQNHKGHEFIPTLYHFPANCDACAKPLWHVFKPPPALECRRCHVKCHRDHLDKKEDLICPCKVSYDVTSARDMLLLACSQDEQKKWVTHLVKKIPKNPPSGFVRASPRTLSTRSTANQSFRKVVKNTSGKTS
Sequence of sheep Cyclooxygenase-2 (Cox2), PTGS2 (gene 443460) (P79208 whole entry, looked up): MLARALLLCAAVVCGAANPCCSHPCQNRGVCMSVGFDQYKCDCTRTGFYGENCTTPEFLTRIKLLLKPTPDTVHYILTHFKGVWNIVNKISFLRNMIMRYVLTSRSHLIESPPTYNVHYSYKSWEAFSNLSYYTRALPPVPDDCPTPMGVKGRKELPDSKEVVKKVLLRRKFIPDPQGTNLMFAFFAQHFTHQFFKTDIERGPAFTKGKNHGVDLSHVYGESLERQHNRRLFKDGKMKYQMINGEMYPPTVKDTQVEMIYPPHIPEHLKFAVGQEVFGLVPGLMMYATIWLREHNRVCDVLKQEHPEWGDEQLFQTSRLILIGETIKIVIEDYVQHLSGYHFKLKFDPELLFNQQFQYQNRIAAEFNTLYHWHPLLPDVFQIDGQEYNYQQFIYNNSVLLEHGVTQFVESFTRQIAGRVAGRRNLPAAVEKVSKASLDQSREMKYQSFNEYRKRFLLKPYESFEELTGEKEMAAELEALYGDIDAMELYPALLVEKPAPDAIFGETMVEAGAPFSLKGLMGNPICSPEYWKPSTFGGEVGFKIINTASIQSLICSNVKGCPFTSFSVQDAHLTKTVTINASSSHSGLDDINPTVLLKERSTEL
Sequence of human Sirtuin 1 (SIRT1), SIRT1 (gene 23411) (Q96EB6 whole entry, looked up): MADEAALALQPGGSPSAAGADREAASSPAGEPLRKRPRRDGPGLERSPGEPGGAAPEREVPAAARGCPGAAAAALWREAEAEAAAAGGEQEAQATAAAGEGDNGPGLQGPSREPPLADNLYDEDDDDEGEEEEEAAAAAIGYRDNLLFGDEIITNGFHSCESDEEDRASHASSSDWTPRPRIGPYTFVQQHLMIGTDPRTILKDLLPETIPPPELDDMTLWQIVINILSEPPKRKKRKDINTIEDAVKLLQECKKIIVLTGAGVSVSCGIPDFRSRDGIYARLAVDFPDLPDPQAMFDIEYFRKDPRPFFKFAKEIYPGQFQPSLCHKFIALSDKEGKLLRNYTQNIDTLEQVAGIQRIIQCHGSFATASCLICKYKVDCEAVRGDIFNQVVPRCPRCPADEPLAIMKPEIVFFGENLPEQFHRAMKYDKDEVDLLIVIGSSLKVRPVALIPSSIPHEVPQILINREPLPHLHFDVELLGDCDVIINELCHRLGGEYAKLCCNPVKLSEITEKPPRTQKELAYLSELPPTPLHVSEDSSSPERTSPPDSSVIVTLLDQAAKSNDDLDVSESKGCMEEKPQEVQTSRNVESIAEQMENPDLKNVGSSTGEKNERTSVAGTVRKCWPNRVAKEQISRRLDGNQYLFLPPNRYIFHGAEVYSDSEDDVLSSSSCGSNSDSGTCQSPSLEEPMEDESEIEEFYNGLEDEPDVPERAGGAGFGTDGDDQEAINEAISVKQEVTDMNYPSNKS
Sequence of human Vascular Endothelial Growth Factor Receptor 2 (VEGFR2), KDR (gene 3791) (P35968 whole entry, looked up): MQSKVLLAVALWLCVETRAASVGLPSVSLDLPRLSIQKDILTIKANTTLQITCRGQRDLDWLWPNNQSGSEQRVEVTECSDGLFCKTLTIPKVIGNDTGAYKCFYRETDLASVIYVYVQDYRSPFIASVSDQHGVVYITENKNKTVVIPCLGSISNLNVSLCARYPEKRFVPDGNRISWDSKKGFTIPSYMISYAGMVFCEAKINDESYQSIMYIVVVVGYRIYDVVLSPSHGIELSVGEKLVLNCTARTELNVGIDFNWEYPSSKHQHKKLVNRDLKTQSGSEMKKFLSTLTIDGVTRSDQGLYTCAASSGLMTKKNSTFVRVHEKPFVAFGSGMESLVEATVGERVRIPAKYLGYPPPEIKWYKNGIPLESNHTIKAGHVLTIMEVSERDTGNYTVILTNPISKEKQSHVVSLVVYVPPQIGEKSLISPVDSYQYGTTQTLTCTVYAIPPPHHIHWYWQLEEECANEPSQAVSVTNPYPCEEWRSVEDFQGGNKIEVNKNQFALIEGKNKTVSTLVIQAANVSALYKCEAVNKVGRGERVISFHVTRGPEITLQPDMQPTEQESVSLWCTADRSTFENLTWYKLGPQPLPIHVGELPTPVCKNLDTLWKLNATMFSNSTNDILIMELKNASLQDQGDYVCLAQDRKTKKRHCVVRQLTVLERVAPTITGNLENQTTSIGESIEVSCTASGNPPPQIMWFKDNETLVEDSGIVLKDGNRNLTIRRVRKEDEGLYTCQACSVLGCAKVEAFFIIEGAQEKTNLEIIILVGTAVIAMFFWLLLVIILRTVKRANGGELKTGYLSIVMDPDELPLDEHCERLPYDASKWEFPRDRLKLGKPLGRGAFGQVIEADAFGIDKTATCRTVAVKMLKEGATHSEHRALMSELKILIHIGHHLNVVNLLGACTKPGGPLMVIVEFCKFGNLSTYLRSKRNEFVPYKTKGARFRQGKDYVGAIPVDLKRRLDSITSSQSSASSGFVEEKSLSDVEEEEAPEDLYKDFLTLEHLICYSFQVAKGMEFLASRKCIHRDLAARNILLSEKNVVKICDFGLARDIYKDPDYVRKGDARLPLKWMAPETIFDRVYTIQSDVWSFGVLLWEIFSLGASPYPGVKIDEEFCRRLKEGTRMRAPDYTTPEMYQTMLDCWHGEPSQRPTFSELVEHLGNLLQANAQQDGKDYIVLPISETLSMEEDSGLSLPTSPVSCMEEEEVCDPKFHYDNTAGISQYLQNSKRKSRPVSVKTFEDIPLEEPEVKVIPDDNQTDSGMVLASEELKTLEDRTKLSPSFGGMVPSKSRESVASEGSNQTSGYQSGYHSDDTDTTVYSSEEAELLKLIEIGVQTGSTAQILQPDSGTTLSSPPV

The first test concerns the target human Rho Associated Coiled-coil Containing Protein Kinase 1 (ROCK1), ROCK1 (gene 6093) (UniProt Q13464). The test is described as follows: NVS_ENZ_hROCK1: NovaScreen (NVS) Enzymatic Assay for human Rho Associated Coiled-coil Containing Protein Kinase 1 (ROCK1) (AID 2283214). In short, it runs like this:
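Cell-free recombinant human ROCK1 activity assay; fluorescent substrate and product separated by electrophoretic mobility shift, read 1 h after dosing. Screened in duplicate at 25 uM; loss of signal versus DMSO baseline scored as inhibition.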
For the molecule `CCCc1ccccc1`, the result was inactive.
On to `CC(=O)c1ccccc1`, for which the molecule was classed as inactive.
Same read-out and setting: to `CCN(CC)C(=S)SSC(=S)N(CC)CC` belongs “inactive”.

A further test addresses human Sirtuin 1 (SIRT1), SIRT1 (gene 23411) (UniProt Q96EB6). The test is described as follows: NVS_ENZ_hSIRT1: NovaScreen (NVS) Enzymatic Assay for human Sirtuin 1 (SIRT1) (AID 2283219). In short, it runs like this:
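Cell-free recombinant SIRT1 with a fluorescent substrate; substrate and product separated by electrophoretic mobility shift and read by fluorescence intensity, 1 h after dosing. Primary screen at 25 uM in duplicate; hits re-run in concentration-response up to 50 uM, relative to DMSO.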
`COCc1nnc(-c2ccc[n+]([O-])c2)n1-c1c(Cl)c(Cl)cc2[nH]c(=O)c(=O)[nH]c12`: the result was inactive.
The same measure, in the same setting: with `Cn1cc[nH]c1=S` the entry was “inactive”; with `CCCCCCOC(=O)CC(CC(=O)OCCCCCC)(OC(=O)CCC)C(=O)OCCCCCC`, “inactive”.
As for `CC(C)c1nnc2ccc(-c3ocnc3-c3cc(F)ccc3F)cn12`, the call was inactive.
Still for that read-out and setting: with `NC(N)=O` the entry was “inactive”.
In the case of `CC(=O)c1ccccc1`, the molecule was called inactive.
Take `CCc1cccc(CC)c1N`: the molecule was called inactive.
Consider `CCN(CC)C(=S)SSC(=S)N(CC)CC`, for which the molecule was classed as inactive.

The target of another test is rabbit Imidazoline 2 Central (I2C), CKB (gene 100009085) (UniProt P00567). As to the kind of experiment: NVS_ENZ_rabI2C: NovaScreen (NVS) Enzymatic Assay for rabbit Imidazoline 2 Central (I2C) (AID 2283228). In short, it runs like this: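 Rabbit brain membranes, cell-free; readout by filter-based scintillation counting 1.5 hours after dosing, loss of signal vs DMSO. Initial duplicate test at 25 uM, then concentration-response with 50 uM top concentration.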
Sequence of rabbit Imidazoline 2 Central (I2C), CKB (gene 100009085) (P00567 whole entry, looked up): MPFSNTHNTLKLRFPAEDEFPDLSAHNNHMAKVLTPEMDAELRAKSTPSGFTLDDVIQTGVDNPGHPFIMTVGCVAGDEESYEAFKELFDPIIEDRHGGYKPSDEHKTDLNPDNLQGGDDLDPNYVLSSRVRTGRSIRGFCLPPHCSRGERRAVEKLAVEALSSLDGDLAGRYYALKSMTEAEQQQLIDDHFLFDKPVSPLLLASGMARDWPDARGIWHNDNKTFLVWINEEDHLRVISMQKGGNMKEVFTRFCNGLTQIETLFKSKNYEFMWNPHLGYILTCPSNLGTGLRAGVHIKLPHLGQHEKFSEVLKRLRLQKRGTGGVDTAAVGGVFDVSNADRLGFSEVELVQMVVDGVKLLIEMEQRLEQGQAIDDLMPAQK
`NC(=O)N(O)[C@@H]1COc2cc(OCc3ccccc3)ccc21`: the half-maximal activity concentration (AC50) was 19.9 µM (active).
For the molecule `COc1cc(C(C)C)c2c(c1)S(=O)(=O)N(COc1cc(=O)n3cccc(OCCN4CCCCC4)c3n1)C2=O`, the call was inactive.
As for `c1ccc(C(O[C@@H]2CCCN(CCc3ccc4c(c3)OCO4)C2)c2ccccc2)cc1`, the AC50 was 4.09 µM (active).
In the case of `O=C(O)c1cccc(C[C@@H]2COc3ccc(OCc4nc5cc(F)ccc5s4)cc3[C@@H]2O)c1`, the outcome was inactive.
With `CCCCCCCCN(C)C`, the outcome was inactive.
`CC(C)C(=O)Nc1ccc([N+](=O)[O-])c(C(F)(F)F)c1`: the call was inactive.
With `Cc1nccn1-c1ccc(Sc2cccc(C3(C(N)=O)CCOCC3)c2)cc1`, the AC50 was 9.43 µM (active).

Another test addresses human Vascular Endothelial Growth Factor Receptor 2 (VEGFR2), KDR (gene 3791) (UniProt P35968). The test is described as follows: NVS_ENZ_hVEGFR2: NovaScreen (NVS) Enzymatic Assay for human Vascular Endothelial Growth Factor Receptor 2 (VEGFR2) (AID 2283230). In short, it runs like this:
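Cell-free recombinant VEGFR2 kinase, fluorescent substrate with electrophoretic mobility-shift separation; read 1 h after dosing. Screened at 25 uM in duplicate, hits to concentration-response up to 50 uM; loss-of-signal versus DMSO.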
`CCCCCCCCCCCCCCO`: the call was inactive.
Same read-out and setting: to `Cc1ccc(S(=O)(=O)NC(=O)NN2CCCCCC2)cc1` belongs “inactive”.
On the same count and under the same terms, with `OCCNCCO` the entry was “inactive”.
On to `C=CCc1cc(S(=O)(=O)c2ccc(O)c(CC=C)c2)ccc1O`, for which the AC50 was 21.2 µM (active).
`CC[C@H](C)C(=O)O[C@H]1C[C@H](O)C=C2C=C[C@H](C)[C@H](CC[C@@H](O)C[C@@H](O)CC(=O)O)[C@H]21`: the molecule was called inactive.
As for `CCN(CC)C(=S)SSC(=S)N(CC)CC`, the molecule was classed as inactive.

Another test addresses sheep Cyclooxygenase-2 (Cox2), PTGS2 (gene 443460) (UniProt P79208). As to the kind of experiment: NVS_ENZ_oCOX2: NovaScreen (NVS) Enzymatic Assay for sheep Cyclooxygenase-2 (Cox2) (AID 2283231). As for the experimental part: NVS_ENZ_oCOX2 is a biochemical, single-readout assay that uses extracted gene-proteins from Ovine placenta in a tissue-based cell-free assay. Measurements were taken 0.66 hour after chemical dosing in a 96-well plate.NVS_ENZ_oCOX2 is one of one assay component(s) measured or calculated from the NVS_ENZ_oCOX2 assay. It is designed to make measurements of enzyme activity, a form of enzyme reporter, as detected with absorbance signals by Colorimetric technology.Data from the assay component NVS_ENZ_oCOX2 was analyzed into 1 assay endpoint. This assay endpoint, NVS_ENZ_oCOX2, was analyzed in the positive analysis fitting direction relative to DMSO as the negative control and baseline of activity. Using a type of enzyme reporter, loss-of-signal activity can be used to understand changes in the enzymatic activity as they relate to the gene PTGS2. Furthermore, this assay endpoint can be referred to as a primary readout, because this assay has produced multiple assay endpoints where this one serves a enzymatic activity function. To generalize the intended target to other relatable targets, this assay endpoint is annotated to the oxidoreductase intended target family, where the subfamily is cyclooxygenase.
Binding assays used specific radioligands (tritiated, iodinated) with non-radioactive competitive displacement ligands in agonist or antagonist protocols (as indicated) and various reference compounds and inhibitors to titrate specific binding to receptors and transporters. Most enzyme assays (CYPs, kinases, phosphatases, proteases, HDACs) used recombinant protein and specific substrates (fluorescence mostly, some colorimetric and radioactive) and inhibitors, followed by a biochemical separation of substrate and product. All assays for the biochemical HTS were initially run in duplicate at a single concentration (10 uM for CYP450 assays and 25 uM for all others). Assay-chemical combinations meeting a pre-defined threshold (e.g., 30% inhibition and other criteria defined below) were then run in singleton concentration-response format with maximum concentration of 20 uM for CYPs and 50 uM for all others. Each assay was run with positive and negative controls, and concurrent controls on every plate. The follow-up (secondary) screen tested active chemical-pairs in concentration series, as well as a few additional assays not tested in the primary screen, some selected negative inactives, and several cases re-run in the concentration series for confirmatory purposes.
`COc1cc(C(C)C)c2c(c1)S(=O)(=O)N(COc1cc(=O)n3cccc(OCCN4CCCCC4)c3n1)C2=O`: the call was inactive.
Consider `CCn1nc(C)c2c1C(=O)NCC(c1ccc(O)cc1)=N2`, for which the molecule was called inactive.
For the molecule `CC[C@H](C)C(=O)O[C@H]1C[C@H](O)C=C2C=C[C@H](C)[C@H](CC[C@@H](O)C[C@@H](O)CC(=O)O)[C@H]21`, the AC50 is 4.48 µM (active).
As to `OCc1ccccc1`, the AC50 was 12.3 µM (active).
